Reference: PubChem BioAssay (Tox21)
“And” between values parts separate entries of the source, which are not always exact repeats. Equal values may be shown once. More than one record can exist for a structure, and the calls need not agree. The source made the active and inactive calls. Where a call stands in place of a potency, no number is given. Unless noted, the call rests on the fitted dose curve; in most records, active means well fitted curve in the direction sought with a large enough effect in the repeat runs; inconclusive means weak or mixed curves; inactive means no such curve, though single readings can be large; an effect the other way counts as inactive or inconclusive.

What was measured:
[1] = qHTS assay to identify small molecule antagonists of the thyroid receptor (TR) signaling pathway - cell viability counter screen (AID 743064); further: nearly all actives have a fitted effect of over 50% in size; further: potency means the concentration at half of the fitted maximal effect
Outline: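 Fluorescence from CellTiter-Fluor, added after 23.5 h exposure at 37 °C, reported viability of GH3.TRE-Luc cells co-treated with compound and 1 nM T3. Measured in the same wells as the luciferase TR readout.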

[2] = qHTS assay to identify small molecule antagonists of the thyroid receptor (TR) signaling pathway (AID 743065); further: nearly all actives have a fitted effect of over 55% in size; further: potency means the concentration at half of the fitted maximal effect
Outline: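 GH3.TRE-Luc rat pituitary cells (two TREs driving luciferase) were dosed with compound, then stimulated with 1 nM T3 (final) for 23.5 h at 37 C. ONE-Glo luminescence was the read-out, with CellTiter-Fluor fluorescence as the cytotoxicity counter-screen.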

[3] = system: thyroid hormone receptor (rat, GH3 cells); assay: qHTS assay to identify small molecule agonists of the thyroid receptor (TR) signaling pathway (AID 743066; calls by dose curve)
[4] = molecular target: Estrogen receptor (Homo sapiens) (UniProt P03372); assay: qHTS assay to identify small molecule antagonists of the estrogen receptor alpha (ER-alpha) signaling pathway (AID 743069; active means well fitted curve in the direction sought with a large enough effect in the signal ratio in the repeat runs, not every such curve was filed as active; inconclusive means weak or mixed curves, or effect the other way; inactive means no such curve, though single readings can be large or run the other way; the % refers to the signal ratio; further: potency means the concentration at half of the fitted maximal effect)
Outline: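 Beta-lactamase FRET fluorescence is read after 2 hr at room temperature with LiveBLAzer B/G substrate. Before that, ER-alpha-bla HEK293 cells sit 4 hr after plating, then receive compound plus 17beta-estradiol and incubate 18 hr at 37C.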

[5] = qHTS assay to identify small molecule antagonists of the estrogen receptor alpha (ER-alpha) signaling pathway - cell viability counter screen (AID 743074; calls by dose curve;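 further: HEK293 cells carrying ER-alpha-UAS-bla reporter stimulated with 17beta-estradiol; nearly all actives have a fitted effect of over 45% in size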)
[6] = qHTS assay to identify small molecule antagonists of the estrogen receptor alpha (ER-alpha) signaling pathway using the BG1 cell line (AID 743080; calls by dose curve; further: series mostly up to about 70 µM; nearly all actives have a fitted effect of over 25% in size)
Outline: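 Antagonist mode: compounds in DMSO were pinned onto BG1-Luc-4E2 cells alongside 17beta-estradiol agonist, incubated 21.5 h, and ERE-driven luciferase measured with ONE-Glo. Cytotoxicity was multiplexed using CellTiter-Fluor fluorescence.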

[7] = qHTS assay to identify small molecule antagonists of the estrogen receptor alpha (ER-alpha) signaling pathway using the BG1 cell line - cell viability counter screen (AID 743081);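 further: compound given together with 17beta-estradiol as the ER stimulus; nearly all actives have a fitted effect of over 45% in size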; further: potency means the concentration at half of the fitted maximal effect
Aromatase (Homo sapiens) = Aromatase (Homo sapiens) (UniProt P11511); assay: qHTS assay to identify aromatase inhibitors (AID 743083); further: nearly all actives have a fitted effect of over 55% in size; further: potency means the concentration at half of the fitted maximal effect
[8] = qHTS assay to identify aromatase inhibitors - cell viability counter screen (AID 743084);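 further: cells stimulated with testosterone during compound exposure; nearly all actives have a fitted effect of over 55% in size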
[9] = molecular target: Aryl hydrocarbon receptor (Homo sapiens) (UniProt P35869); assay: qHTS assay to identify small molecule that activate the aryl hydrocarbon receptor (AhR) signaling pathway (AID 743085);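 further: HG2L7.5c1 human HepG2 liver cells with stably integrated DRE-driven firefly reporter; series mostly up to about 70 µM; nearly all actives have a fitted effect of over 15% in size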
Outline: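 Cell line HG2L7.5c1 (human hepatoma, 20× DRE-luc). Plated, 5 h 37C, compound/DMSO added, 24 h 37C. CellTiter-Fluor 30 min 37C → fluorescence; then ONE-Glo 30 min RT → luminescence.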

[10] = qHTS assay to identify small molecule that activate the aryl hydrocarbon receptor (AhR) signaling pathway - cell viability counter screen (AID 743086); further: nearly all actives have a fitted effect of over 45% in size; further: potency means the concentration at half of the fitted maximal effect
Outline: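 HepG2-AhR-luc (HG2L7.5c1) cells, 4000/well, treated 24 h at 37 C with compound; viability measured as CellTiter-Fluor fluorescence after 30 min in the same wells as the luciferase read.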

[11] = qHTS assay to identify small molecule antagonists of the peroxisome proliferator-activated receptor gamma (PPARg) signaling pathway - cell viability counter screen (AID 743194); further: nearly all actives have a fitted effect of over 55% in size
Outline: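 Cytotoxicity counter screen in PPARg-bla HEK293H cells, same wells as reporter assay. Compounds plus 50 nM rosiglitazone (final) for 17 h at 37 C, then viability read by CellTiter-Glo luminescence.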

[12] = qHTS assay for small molecule agonists of the antioxidant response element (ARE) signaling pathway (AID 743202; active means well fitted activation curve with a large enough effect in the signal ratio in the repeat runs, not every such curve was filed as active; inconclusive means weak or mixed curves, or effect the other way; inactive means no such curve, though single readings can be large or run the other way; the % refers to the signal ratio; further: potency means the concentration at half of the fitted maximal effect)
Outline: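 HepG2 ARE-bla reporter line, 2,000 cells/well; 5 h preincubation 37 C/5% CO2; compound (DMSO) 16 h 37 C; B/G FRET substrate 2 h RT; fluorescence intensity.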

[13] = qHTS assay for small molecule agonists of the antioxidant response element (ARE) signaling pathway - cell viability counter screen (AID 743203; calls by dose curve; further: nearly all actives have a fitted effect of over 55% in size)
Outline: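 Parallel cytotoxicity read-out for the ARE-bla screen: HepG2 reporter cells, 16 hrs with compounds, then CellTiter-Glo luminescence.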

[14] = qHTS assay for small molecule activators of the heat shock response signaling pathway - cell viability counter screen (AID 743209); further: nearly all actives have a fitted effect of over 50% in size
Outline: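 To flag cytotoxic compounds, HSE-bla HeLa cells plated at 1500 cells/well were dosed for 5 h at 37 C, followed by the reporter FRET read and then CellTiter-Glo, with luminescence recorded 30 min after reagent addition.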

[15] = qHTS assay for small molecule activators of the heat shock response signaling pathway (AID 743210; active means well fitted activation curve with a large enough effect in the signal ratio in the repeat runs, with a control signal flat, not every such curve was filed as active; inconclusive means weak or mixed curves; the % refers to the signal ratio;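 further: HeLa cells with beta-lactamase reporter driven by heat shock elements; series mostly up to about 63 µM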)
Outline: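 Beta-lactamase reporter read-out: FRET substrate fluorescence after 2.5 h at RT, following 5 h compound treatment at 37 C of HeLa cells carrying HSE-driven bla reporter; quantitative HTS format.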

[16] = molecular target: Estrogen receptor (Homo sapiens) (UniProt P03372); assay: qHTS assay to identify small molecule agonists of the estrogen receptor alpha (ER-alpha) signaling pathway (AID 743075; calls by dose curve;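 further: HEK293 GripTite cells with ER-alpha and UAS-driven beta-lactamase reporter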; further: potency means the concentration at half of the fitted maximal effect)
[17] = molecular target: Peroxisome proliferator-activated receptor gamma (Homo sapiens) (UniProt P37231); assay: qHTS assay to identify small molecule agonists of the peroxisome proliferator-activated receptor gamma (PPARg) signaling pathway (AID 743094; active means well fitted activation curve with a large enough effect in the signal ratio in the repeat runs, not every such curve was filed as active; inconclusive means weak or mixed curves, or effect the other way; inactive means no such curve, though single readings can be large or run the other way; the % refers to the signal ratio)
Outline: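 Fluorescence-based beta-lactamase readout in HEK293H PPARg UAS-bla cells after 17 h compound exposure (37C) and 1 h B/G FRET substrate incubation at room temperature.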

[18] = molecular target: Estrogen receptor (Homo sapiens) (UniProt P03372); assay: qHTS assay to identify small molecule agonists of the estrogen receptor alpha (ER-alpha) signaling pathway using the BG1 cell line (AID 743079); further: nearly all actives have a fitted effect of over 20% in size

Chain of Estrogen receptor (Homo sapiens) (P03372 whole entry, looked up): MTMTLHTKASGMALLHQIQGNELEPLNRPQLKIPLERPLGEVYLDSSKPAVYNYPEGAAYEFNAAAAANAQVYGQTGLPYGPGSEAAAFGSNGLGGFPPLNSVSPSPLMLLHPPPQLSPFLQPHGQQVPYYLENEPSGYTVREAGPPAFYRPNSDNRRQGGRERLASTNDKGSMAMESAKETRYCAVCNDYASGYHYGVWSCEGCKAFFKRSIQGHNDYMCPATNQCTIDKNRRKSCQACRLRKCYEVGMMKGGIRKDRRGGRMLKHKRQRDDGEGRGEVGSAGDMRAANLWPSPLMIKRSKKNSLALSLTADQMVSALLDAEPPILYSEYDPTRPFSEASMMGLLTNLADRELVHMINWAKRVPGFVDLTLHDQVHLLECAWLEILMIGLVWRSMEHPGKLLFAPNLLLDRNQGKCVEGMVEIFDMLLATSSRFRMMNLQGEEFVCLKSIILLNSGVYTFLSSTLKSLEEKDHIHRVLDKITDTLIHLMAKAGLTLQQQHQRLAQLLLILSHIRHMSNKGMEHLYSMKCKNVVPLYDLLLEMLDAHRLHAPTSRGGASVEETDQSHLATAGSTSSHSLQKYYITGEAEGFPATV
Chain of Aryl hydrocarbon receptor (Homo sapiens) (P35869 whole entry, looked up): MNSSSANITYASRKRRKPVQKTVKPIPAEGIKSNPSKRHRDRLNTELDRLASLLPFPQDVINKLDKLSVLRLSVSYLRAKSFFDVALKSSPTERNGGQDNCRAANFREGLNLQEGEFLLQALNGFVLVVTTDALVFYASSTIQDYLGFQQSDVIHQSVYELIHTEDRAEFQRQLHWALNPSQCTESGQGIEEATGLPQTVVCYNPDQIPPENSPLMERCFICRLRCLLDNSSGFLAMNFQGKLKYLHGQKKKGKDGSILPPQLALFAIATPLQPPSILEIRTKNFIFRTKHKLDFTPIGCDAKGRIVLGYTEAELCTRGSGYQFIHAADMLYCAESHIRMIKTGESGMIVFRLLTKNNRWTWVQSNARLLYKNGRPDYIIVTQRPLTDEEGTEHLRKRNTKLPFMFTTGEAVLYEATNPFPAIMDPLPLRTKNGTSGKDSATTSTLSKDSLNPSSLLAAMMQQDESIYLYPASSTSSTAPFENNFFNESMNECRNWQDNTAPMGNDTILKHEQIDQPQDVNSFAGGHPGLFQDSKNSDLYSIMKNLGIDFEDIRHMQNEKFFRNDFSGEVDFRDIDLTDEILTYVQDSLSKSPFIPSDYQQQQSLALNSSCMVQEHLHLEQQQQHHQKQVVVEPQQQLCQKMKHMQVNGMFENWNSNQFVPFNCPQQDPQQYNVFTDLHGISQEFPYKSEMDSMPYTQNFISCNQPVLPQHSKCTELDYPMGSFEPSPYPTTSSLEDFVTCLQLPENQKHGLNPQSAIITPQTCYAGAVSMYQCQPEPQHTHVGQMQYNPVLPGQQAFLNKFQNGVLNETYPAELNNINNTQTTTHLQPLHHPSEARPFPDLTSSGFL
Chain of Aromatase (Homo sapiens) (P11511 whole entry, looked up): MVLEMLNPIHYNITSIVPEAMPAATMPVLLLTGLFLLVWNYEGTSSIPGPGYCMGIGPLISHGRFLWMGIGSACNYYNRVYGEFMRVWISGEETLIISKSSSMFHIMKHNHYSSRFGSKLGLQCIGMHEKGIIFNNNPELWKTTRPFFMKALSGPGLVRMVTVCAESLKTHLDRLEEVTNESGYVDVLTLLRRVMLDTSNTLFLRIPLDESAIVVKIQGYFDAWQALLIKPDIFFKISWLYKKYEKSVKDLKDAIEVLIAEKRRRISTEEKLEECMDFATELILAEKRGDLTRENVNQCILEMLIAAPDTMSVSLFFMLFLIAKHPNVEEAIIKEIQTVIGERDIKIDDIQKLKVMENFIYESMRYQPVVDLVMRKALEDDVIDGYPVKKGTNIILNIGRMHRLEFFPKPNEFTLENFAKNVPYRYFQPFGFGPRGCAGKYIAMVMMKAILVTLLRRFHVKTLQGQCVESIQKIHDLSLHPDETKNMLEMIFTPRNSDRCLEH
Chain of Peroxisome proliferator-activated receptor gamma (Homo sapiens) (P37231 whole entry, looked up): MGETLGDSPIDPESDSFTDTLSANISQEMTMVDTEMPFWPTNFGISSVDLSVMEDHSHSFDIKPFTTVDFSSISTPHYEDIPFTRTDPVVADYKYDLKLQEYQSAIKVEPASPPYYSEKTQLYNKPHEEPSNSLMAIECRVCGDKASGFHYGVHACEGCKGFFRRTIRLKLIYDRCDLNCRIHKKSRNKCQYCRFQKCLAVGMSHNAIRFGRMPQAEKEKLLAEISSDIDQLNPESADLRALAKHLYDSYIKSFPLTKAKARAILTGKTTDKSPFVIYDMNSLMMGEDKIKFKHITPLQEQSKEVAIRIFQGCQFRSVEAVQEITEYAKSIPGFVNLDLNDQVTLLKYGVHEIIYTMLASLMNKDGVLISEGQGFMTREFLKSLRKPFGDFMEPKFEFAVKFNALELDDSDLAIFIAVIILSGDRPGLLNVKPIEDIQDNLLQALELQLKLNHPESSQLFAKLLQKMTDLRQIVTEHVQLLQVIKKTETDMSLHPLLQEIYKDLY

SMILES | Potency [1] | Potency [2] | outcome [3] | Potency [4] | Potency [5] | Potency [6] | Potency [7] | Potency (Aromatase (Homo sapiens)) | Potency [8] | Potency [9] | Potency [10] | Potency [11] | Potency [12] | Potency [13] | Potency [14] | Potency [15] | Potency [16] | Potency [17] | Potency [18]
CCCCCCCC | inactive | inactive | inactive | inactive | inactive | inactive | inactive | inactive | inactive | inactive | inactive | inactive | inactive | inactive | inactive | inactive |  |  | 
CC[N+](CC)(CC)CCOc1ccc(/C=C/c2ccccc2)cc1 | inactive | 29.8 µM (active) | inactive | 5.35 µM [inconclusive] (active) | inactive |  | inactive | 29.8 µM (active) | inactive | inactive | inactive | inactive |  | inactive | inactive | inactive | inactive | inactive | 
CC(C)CCCCCOC(=O)CCS | inactive | inactive | inactive | inactive | inactive |  | inactive | inactive | inactive | inactive | inactive | inactive |  |  | inactive | inactive | inactive |  | inactive
CC(=O)CC(=O)Nc1ccc(S(=O)(=O)O)cc1 | inactive | inactive | inactive | inactive | inactive |  | inactive | inactive | inactive | inactive | inactive | inactive | inactive | inactive | inactive | inactive | inactive | inactive | inactive
COC(=O)C1=C(C)NC(C)=C(C(=O)OCCN2CCN(C(c3ccccc3)c3ccccc3)CC2)C1c1cccc([N+](=O)[O-])c1 (stereo not drawn) | 8.41 µM (active) | 6.68 µM (active) | inactive | 8.49 µM [inconclusive] (active) | inactive |  | 3.76 µM (active) | 13.3 µM (active) | inactive | inactive |  | inactive |  |  | inactive |  | inactive |  | 
CC1=Nc2ccccc2C1(C)C | inactive | inactive | inactive | inactive | inactive |  | inactive | inactive | inactive | inactive |  | inactive | inactive | inactive |  |  | inactive |  | inactive
O=C(O)c1cc(=O)c2ccccc2o1 | inactive | inactive | inactive | inactive | inactive |  | inactive | inactive | inactive | inactive | inactive |  | inactive | inactive | inactive | inactive | inactive |  | inactive
CC(=O)Oc1cc2c(s1)CCN(C(C(=O)C1CC1)c1ccccc1F)C2 (stereo not drawn) | inactive | inactive | inactive | inactive |  | inactive | inactive | inactive | inactive | inactive | inactive | inactive | inactive | inactive | inactive | inactive | inactive |  | inactive
CCCCCCCCCCCC(=O)OCC(C)OC(=O)CCCCC(=O)O (stereo not drawn) | inactive | inactive | inactive | inactive | inactive | inactive | inactive | inactive | inactive | inactive |  | inactive |  | inactive | inactive |  |  |  | inactive
C=C(CC)C(=O)c1ccc(OCC(=O)O)c(Cl)c1Cl | 68.1 µM (active) | 26.6 µM (active) and 54.1 µM (active) | inactive | inactive | inactive |  | inactive | inactive | inactive | inactive | inactive and 68.1 µM (active) | inactive | 0.764 µM (active) | inactive |  |  | inactive and 68.7 µM [fluorescent] (active) |  | inactive
Clc1ccnc(Cl)n1 | inactive | inactive | inactive | inactive | inactive |  | inactive | inactive | inactive | inactive | inactive | inactive | inactive | inactive | inactive | inactive | inactive | inactive | inactive
O=C1CCCCCCCCCCCCCCCO1 | inactive | inactive | inactive |  | inactive | inactive | inactive | inactive | inactive | inactive | inactive | inactive |  | inactive | inactive | inactive | inactive | inactive | inactive
